# Reference: PubChem BioAssay (EPA / NIEHS)
# Results filed as inconclusive are left out. The source holds several records for some structures; these can differ, active in one and inactive in another. Activity calls are given as the source filed them. The calls were made as follows: active = hit-call score of the fitted dose curve at least 0.9, where 1 is the maximum; inconclusive = response in the unintended direction; inactive = score below 0.9.
# Experiments:
# [1] = molecular target: chimpanzee Androgen Receptor (AR), AR (gene 747460) (UniProt O97775); assay: NVS_NR_cAR: NovaScreen (NVS) Nuclear Receptor Binding Assay for chimpanzee Androgen Receptor (AR) (AID 2283346);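 also: radioligand displacement from AR measured by scintillation counting in a cell-free assay; a loss of bound radioligand signal versus DMSO counts as binding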
# Chain of chimpanzee Androgen Receptor (AR), AR (gene 747460) (O97775 whole entry, looked up): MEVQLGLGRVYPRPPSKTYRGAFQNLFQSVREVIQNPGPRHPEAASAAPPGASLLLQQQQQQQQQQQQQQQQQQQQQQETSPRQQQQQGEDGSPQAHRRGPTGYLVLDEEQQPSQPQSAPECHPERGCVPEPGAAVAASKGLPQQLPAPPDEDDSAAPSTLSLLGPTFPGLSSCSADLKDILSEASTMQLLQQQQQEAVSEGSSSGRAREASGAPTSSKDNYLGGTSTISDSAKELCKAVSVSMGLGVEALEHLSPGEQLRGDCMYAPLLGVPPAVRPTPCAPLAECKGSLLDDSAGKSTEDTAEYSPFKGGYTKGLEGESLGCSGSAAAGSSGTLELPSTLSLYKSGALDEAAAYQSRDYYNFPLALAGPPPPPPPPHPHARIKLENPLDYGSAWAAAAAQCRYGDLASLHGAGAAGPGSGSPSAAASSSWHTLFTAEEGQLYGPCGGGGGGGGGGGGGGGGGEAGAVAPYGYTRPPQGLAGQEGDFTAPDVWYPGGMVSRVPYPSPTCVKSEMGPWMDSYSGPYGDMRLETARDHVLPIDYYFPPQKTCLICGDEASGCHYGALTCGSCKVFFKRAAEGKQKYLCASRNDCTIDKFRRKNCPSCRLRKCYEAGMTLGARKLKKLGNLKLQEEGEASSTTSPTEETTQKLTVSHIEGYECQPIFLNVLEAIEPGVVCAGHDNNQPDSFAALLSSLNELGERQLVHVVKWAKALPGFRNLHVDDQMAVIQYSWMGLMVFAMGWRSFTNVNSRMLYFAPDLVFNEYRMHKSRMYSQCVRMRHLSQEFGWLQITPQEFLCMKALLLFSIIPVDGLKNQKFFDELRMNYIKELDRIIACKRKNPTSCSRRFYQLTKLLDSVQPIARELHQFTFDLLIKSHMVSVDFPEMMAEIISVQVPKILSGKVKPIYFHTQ
# Outline: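 Cell-free competition binding with insect-cell (Sf9/Sf21) extracted chimpanzee AR; scintillation signal from lysate at 72 h. Screened in duplicate at 25 uM, then concentration-response for actives; fitting relative to DMSO.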
# [2] = molecular target: Estrogen receptor (Homo sapiens) (UniProt P03372); assay: NVS_NR_hER: NovaScreen (NVS) Nuclear Receptor Binding Assay for human Estrogen Receptor (ER) (AID 2283348)
# Chain of Estrogen receptor (Homo sapiens) (P03372 whole entry, looked up, the tested form may be a part): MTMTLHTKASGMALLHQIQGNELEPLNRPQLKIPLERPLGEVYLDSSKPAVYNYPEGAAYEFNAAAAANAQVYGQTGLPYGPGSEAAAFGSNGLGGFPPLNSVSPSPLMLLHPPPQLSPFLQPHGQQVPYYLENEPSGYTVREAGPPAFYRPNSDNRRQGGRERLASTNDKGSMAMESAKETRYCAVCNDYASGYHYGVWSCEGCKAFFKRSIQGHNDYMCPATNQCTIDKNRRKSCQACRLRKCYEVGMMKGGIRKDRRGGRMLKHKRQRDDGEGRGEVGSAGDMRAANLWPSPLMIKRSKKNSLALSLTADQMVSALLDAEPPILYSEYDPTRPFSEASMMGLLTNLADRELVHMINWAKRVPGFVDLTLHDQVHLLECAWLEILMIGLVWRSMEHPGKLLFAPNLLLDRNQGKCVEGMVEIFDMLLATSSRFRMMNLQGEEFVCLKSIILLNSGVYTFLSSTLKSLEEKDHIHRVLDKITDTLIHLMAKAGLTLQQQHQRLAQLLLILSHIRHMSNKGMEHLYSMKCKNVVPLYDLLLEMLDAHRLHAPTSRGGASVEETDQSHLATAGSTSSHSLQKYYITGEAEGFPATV
# Outline: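 Cell-free MCF7-derived ER preparation, specific radioligand displaced by test compound, read by scintillation counting 18 h post-dosing. Duplicate single-point 25 uM screen, then concentration-response confirmation; DMSO baseline.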
# [3] = molecular target: rat Mineralocorticoid Receptor (MR), Nr3c2 (gene 25672) (UniProt P22199); assay: NVS_NR_rMR: NovaScreen (NVS) Nuclear Receptor Binding Assay for rat Mineralocorticoid Receptor (MR) (AID 2283355)
# Chain of rat Mineralocorticoid Receptor (MR), Nr3c2 (gene 25672) (P22199 whole entry, looked up): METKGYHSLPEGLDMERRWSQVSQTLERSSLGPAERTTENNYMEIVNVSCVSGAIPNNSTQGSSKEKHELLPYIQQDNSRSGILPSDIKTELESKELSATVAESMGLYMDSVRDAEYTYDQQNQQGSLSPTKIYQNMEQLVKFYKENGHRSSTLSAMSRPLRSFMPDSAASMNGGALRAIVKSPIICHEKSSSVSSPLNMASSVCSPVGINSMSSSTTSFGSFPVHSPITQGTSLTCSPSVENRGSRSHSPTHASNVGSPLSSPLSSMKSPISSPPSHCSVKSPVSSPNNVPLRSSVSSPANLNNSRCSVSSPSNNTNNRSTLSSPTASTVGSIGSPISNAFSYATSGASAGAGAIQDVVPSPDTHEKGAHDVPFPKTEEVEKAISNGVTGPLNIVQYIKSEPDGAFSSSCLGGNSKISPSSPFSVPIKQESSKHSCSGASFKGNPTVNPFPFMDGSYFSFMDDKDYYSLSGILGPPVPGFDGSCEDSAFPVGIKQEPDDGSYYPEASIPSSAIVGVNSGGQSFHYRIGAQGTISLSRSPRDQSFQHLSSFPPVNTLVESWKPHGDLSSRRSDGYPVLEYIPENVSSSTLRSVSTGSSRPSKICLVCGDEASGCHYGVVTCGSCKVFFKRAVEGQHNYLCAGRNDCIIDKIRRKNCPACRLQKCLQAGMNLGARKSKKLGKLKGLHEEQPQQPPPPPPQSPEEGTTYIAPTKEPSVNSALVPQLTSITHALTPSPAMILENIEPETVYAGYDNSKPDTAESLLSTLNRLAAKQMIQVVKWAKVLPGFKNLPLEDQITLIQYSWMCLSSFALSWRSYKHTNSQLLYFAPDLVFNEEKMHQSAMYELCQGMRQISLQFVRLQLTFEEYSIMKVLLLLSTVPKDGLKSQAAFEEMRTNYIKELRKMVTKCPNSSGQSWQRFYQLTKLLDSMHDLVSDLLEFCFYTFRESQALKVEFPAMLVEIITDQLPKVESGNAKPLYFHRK
# Outline: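 Primary HTS ran in duplicate at a single 25 uM concentration, with concentration-series follow-up for actives. Receptor source: adrenalectomized rat brain supernatant, cell-free. Radioligand displacement read by scintillation at 24 h, relative to DMSO baseline.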
# [4] = molecular target: Estrogen receptor (Homo sapiens) (UniProt P03372); assay: OT_ER_ERaERa_1440: Odyssey Thera (OT) 24-hour HEK293T Protein-Complementation Assay for Estrogen Receptor-alpha/-alpha Homodimer (AID 2283349);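 also: hits raise fluorescence above DMSO for agonists and antagonists alike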
# Outline: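 HEK293T, stable ERα LBD (aa 310-547) homodimer PCA; 24 h compound exposure; mean fluorescence intensity (nuclear for agonists, nuclear plus cytoplasmic for antagonists) vs vehicle; positive fitting direction, DMSO baseline.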
# [5] = molecular target: Estrogen receptor (Homo sapiens) (UniProt P03372); assay: OT_ER_ERaERa_0480: Odyssey Thera (OT) 8-hour HEK293T Protein-Complementation Assay for Estrogen Receptor-alpha/-alpha Homodimer (AID 2283351);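 also: rise in fluorescence from reassembled reporter fragments on ERα LBD homodimer in nucleus or whole cell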
# Outline: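 Cells were treated for 8 hours, then imaged on a laser scanning plate cytometer. Complementation of reporter fragments fused to the human ERα ligand-binding domain (residues 310-547) in HEK293T gave fluorescence, and gain of signal over vehicle was fitted.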
# [6] = molecular target: Androgen Receptor/SRC-1 Co-activator, AR (gene 367) (UniProt P10275); assay: OT_AR_ARSRC1_0960: Odyssey Thera (OT) 16-hour HEK293T Protein-Complementation Assay for Androgen Receptor/SRC-1 Co-activator (AID 2283353);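 also: actives raise the signal above DMSO so potency reflects increased AR and SRC-1 complex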
# Chain of Androgen Receptor/SRC-1 Co-activator, AR (gene 367) (P10275 whole entry, looked up, the tested form may be a part): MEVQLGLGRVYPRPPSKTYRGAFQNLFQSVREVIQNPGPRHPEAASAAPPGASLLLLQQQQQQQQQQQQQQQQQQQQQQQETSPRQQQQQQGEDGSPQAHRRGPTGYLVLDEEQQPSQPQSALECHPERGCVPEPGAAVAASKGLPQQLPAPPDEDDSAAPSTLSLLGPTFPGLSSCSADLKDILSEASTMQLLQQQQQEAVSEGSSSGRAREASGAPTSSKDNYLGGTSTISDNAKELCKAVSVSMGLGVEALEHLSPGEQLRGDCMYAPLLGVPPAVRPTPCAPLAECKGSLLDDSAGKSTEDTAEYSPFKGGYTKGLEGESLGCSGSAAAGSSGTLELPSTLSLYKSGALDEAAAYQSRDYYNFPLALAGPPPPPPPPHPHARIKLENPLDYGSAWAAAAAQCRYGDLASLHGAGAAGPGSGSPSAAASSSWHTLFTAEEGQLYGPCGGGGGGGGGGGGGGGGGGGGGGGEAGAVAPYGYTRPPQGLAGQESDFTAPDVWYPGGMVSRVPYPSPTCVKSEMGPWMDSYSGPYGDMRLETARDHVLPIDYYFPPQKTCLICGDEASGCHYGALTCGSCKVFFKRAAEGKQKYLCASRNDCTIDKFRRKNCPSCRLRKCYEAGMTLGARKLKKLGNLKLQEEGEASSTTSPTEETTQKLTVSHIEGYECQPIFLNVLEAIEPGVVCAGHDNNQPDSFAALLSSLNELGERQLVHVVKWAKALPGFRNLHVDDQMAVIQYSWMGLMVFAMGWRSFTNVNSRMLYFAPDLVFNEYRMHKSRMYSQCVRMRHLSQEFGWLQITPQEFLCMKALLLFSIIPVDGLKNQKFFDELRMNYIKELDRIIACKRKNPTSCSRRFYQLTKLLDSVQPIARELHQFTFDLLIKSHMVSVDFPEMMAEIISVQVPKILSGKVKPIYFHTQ
# Outline: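 Stable HEK293T line carries AR and SRC-1 each linked to a Venus fragment; chemicals are applied for 16 h, cells imaged at two wavelengths, and the 488 nm nucleus/cytoplasm ratio is taken as the signal, rising relative to DMSO.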
# [7] = molecular target: Androgen Receptor/SRC-1 Co-activator, AR (gene 367) (UniProt P10275); assay: OT_AR_ARSRC1_0480: Odyssey Thera (OT) 8-hour HEK293T Protein-Complementation Assay for Androgen Receptor/SRC-1 Co-activator (AID 2283354);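 also: hits raise the complementation signal above DMSO so AC50 marks enhancers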
# Outline: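 Reconstituted split-Venus YFP signal from AR–SRC-1 interaction, read by imaging 8 h post-dose in stable HEK293T lines. The 488 nm nucleus-to-cytoplasm ratio (≥400 cells/image) was fitted upward against DMSO.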
# [8] = molecular target: Estrogen receptor (Homo sapiens) + Estrogen receptor beta (Homo sapiens) (UniProt P03372+Q92731); assay: OT_ER_ERaERb_0480: Odyssey Thera (OT) 8-hour HEK293T Protein-Complementation Assay for Estrogen Receptor-alpha/-beta Heterodimer (AID 2283352)
# Chain of Estrogen receptor (Homo sapiens) + Estrogen receptor beta (Homo sapiens) (P03372 whole entry, looked up, the tested form may be a part): as the sequence (P03372 whole entry, looked up, the tested form may be a part) above
# Chain of Estrogen receptor (Homo sapiens) + Estrogen receptor beta (Homo sapiens) (Q92731 whole entry, looked up, the tested form may be a part): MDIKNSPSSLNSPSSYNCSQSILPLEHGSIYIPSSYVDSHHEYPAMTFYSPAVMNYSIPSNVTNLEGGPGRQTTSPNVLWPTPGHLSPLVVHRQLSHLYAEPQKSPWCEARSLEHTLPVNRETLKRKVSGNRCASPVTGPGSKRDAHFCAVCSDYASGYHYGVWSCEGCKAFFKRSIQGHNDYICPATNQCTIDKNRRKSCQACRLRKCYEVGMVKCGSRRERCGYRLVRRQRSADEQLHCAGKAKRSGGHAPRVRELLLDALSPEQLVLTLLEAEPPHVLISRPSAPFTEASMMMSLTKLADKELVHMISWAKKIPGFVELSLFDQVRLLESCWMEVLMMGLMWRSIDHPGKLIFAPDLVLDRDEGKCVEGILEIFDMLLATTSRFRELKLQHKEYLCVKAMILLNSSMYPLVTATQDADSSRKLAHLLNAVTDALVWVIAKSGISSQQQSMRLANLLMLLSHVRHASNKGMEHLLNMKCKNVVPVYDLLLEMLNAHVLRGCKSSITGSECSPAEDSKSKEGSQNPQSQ
# Outline: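 Fluorescence increase from reconstituted reporter fragments, quantified by laser scanning cytometer, reflects ER-alpha/ER-beta heterodimer formation in human HEK293T cells. Exposure 8 h; positive-direction fitting against DMSO vehicle.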
# [9] = molecular target: Estrogen receptor beta (Homo sapiens) (UniProt Q92731); assay: OT_ER_ERbERb_0480: Odyssey Thera (OT) 8-hour HEK293T Protein-Complementation Assay for Estrogen Receptor-beta/-beta Homodimer (AID 2283357);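 also: active means signal gain over DMSO baseline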
# Chain of Estrogen receptor beta (Homo sapiens) (Q92731 whole entry, looked up, the tested form may be a part): as above
# Outline: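 ER-beta LBD homodimer PCA stably expressed in HEK293T; 8 h compound exposure, then formaldehyde fixation and Draq5 staining. Gain in nuclear/cytoplasmic fluorescence intensity versus DMSO vehicle, read on laser scanning cytometer.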
# [10] = molecular target: human Peroxisome Proliferator-activated Receptor alpha (PPARa), PPARA (gene 5465) (UniProt Q07869); assay: NVS_NR_hPPARa: NovaScreen (NVS) Nuclear Receptor Binding Assay for human Peroxisome Proliferator-activated Receptor alpha (PPARa) (AID 2283359);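 also: activity means loss of TR-FRET signal versus DMSO baseline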
# Chain of human Peroxisome Proliferator-activated Receptor alpha (PPARa), PPARA (gene 5465) (Q07869 whole entry, looked up): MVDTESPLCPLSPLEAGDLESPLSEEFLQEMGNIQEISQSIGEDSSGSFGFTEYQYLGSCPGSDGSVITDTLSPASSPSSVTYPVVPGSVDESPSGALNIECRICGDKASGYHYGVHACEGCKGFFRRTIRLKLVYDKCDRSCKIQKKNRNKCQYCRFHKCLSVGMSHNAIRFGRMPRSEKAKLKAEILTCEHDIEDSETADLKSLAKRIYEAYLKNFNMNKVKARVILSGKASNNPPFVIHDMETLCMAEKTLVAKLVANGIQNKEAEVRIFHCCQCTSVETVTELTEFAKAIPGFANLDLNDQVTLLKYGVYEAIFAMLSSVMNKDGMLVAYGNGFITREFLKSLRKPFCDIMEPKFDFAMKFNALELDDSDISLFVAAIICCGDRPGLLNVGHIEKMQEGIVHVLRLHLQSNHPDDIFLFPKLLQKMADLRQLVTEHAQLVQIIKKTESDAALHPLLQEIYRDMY
# Outline: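 Loss of TR-FRET binding signal relative to DMSO was measured 1 h after chemical addition to extracted receptor protein. Chemicals were first tested in duplicate at 25 uM, and actives were followed up in concentration series.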
smiles,measurement,setting,value
O=C(Oc1ccccc1)c1ccc(O)cc1,outcome,[1],inactive
CCCC(=O)c1cc(O)c(O)cc1O,AC50,[2],7.55 µM (active)
c1cc(C(c2ccc(OCC3CO3)cc2)c2ccc(OCC3CO3)cc2)ccc1OCC1CO1 (stereo not drawn),outcome,[2],inactive
Cc1cc(C2(c3cc(C)c(O)cc3C)OS(=O)(=O)c3ccccc32)c(C)cc1O,AC50,[2],5.05 µM (active)
CC(=O)O[C@]1(C(C)=O)CC[C@H]2[C@@H]3C[C@H](C)C4=CC(=O)CC[C@]4(C)[C@H]3CC[C@@]21C,AC50,[1],0.422 µM (active)
same,AC50,[3],0.569 µM (active)
Clc1ccc2c(c1)C(N1CCNCC1)=Nc1ccccc1O2,outcome,[2],inactive
CC1=CCC2C(C1)C2(C)C (stereo not drawn),outcome,[2],inactive
O=Nc1ccc(Nc2ccccc2)cc1,outcome,[1],inactive
same,outcome,[2],inactive
same,outcome,[4],inactive
same,outcome,[5],inactive
same,AC50,[6],14.2 µM (active)
same,AC50,[7],11 µM (active)
CCCCCCCCCCCCCCCC(=O)OC[C@H](O)[C@H]1OC(=O)C(O)=C1O,outcome,[1],inactive
same,outcome,[4],inactive
same,outcome,[6],inactive
same,outcome,[7],inactive
CN(CCOc1ccc(CC2SC(=O)NC2=O)cc1)c1ccccn1 (stereo not drawn),outcome,[2],inactive
O=C1c2ccccc2C(=O)N1SC1CCCCC1,outcome,[2],inactive
same,outcome,[4],inactive
same,outcome,[5],inactive
same,outcome,[8],inactive
same,outcome,[9],inactive
Cc1ccc(C(C)C)cc1O,AC50,[1],10.6 µM (active)
O=C(O)CCSCCC(=O)O,outcome,[2],inactive
CN(C)CCCN,outcome,[4],inactive
same,outcome,[5],inactive
O=C1OC2(c3cc(Br)c(O)c(Br)c3Oc3c2cc(Br)c(O)c3Br)c2c(Cl)c(Cl)c(Cl)c(Cl)c21,outcome,[1],inactive
CC(C)C[C@H]1C(=O)N2CCC[C@H]2[C@]2(O)O[C@](NC(=O)[C@@H]3C=C4c5cccc6[nH]c(Br)c(c56)C[C@H]4N(C)C3)(C(C)C)C(=O)N12,AC50,[1],1.05 µM (active)
CC(C)c1cccc(O)c1,outcome,[2],inactive
same,outcome,[4],inactive
same,outcome,[5],inactive
same,AC50,[8],52 µM (active)
CCCCCCCCC=O,outcome,[2],inactive
same,outcome,[4],inactive
same,outcome,[5],inactive
same,outcome,[8],inactive
CNCCCC12CCC(c3ccccc31)c1ccccc12,outcome,[2],inactive
OCCOCCOCCOCCO,outcome,[1],inactive
same,outcome,[4],inactive
same,outcome,[8],inactive
CC(=O)OCCC(C)CC(C)(C)C (stereo not drawn),outcome,[4],inactive
same,outcome,[5],inactive
O=C1C(c2[nH]c3ccc(S(=O)(=O)O)cc3c2O)=Nc2ccc(S(=O)(=O)O)cc21,outcome,[1],inactive
CC(=O)[C@H]1CC[C@H]2[C@@H]3CC=C4C[C@@H](O)CC[C@]4(C)[C@H]3CC[C@]12C,outcome,[2],inactive
O=C(COc1ccc(Cl)cc1)N1CCN(Cc2ccc3c(c2)OCO3)CC1,outcome,[2],inactive
CCN(CC)c1ccc(C(=C2C=CC(=[N+](CC)CC)C=C2)c2ccc(S(=O)(=O)O)cc2S(=O)(=O)[O-])cc1,outcome,[1],inactive
same,outcome,[6],inactive
same,outcome,[7],inactive
same,outcome,[9],inactive
CC1COc2ccccc2N1C(=O)C(Cl)Cl (stereo not drawn),AC50,[2],0.0627 µM (active)
same,outcome,[4],inactive
same,outcome,[5],inactive
same,outcome,[8],inactive
same,outcome,[9],inactive
CC(C)C(C)(C)C(C)(C)C(C)(C)S,outcome,[2],inactive
CC(=O)C=CC1=C(C)CCCC1(C)C,outcome,[4],inactive
same,outcome,[5],inactive
COC(=O)C1=C(C)NC(C)=C(C(=O)OCCN(C)Cc2ccccc2)C1c1cccc([N+](=O)[O-])c1 (stereo not drawn),AC50,[2],9.13 µM (active)
C#C[C@]1(O)CC[C@H]2[C@@H]3CCC4=Cc5oncc5C[C@]4(C)[C@H]3CC[C@@]21C,outcome,[1],inactive
same,AC50,[2],11.5 µM (active)
same,outcome,[2],inactive
same,outcome,[3],inactive
CC(C)=CCCC(C)=CCCC(C)=CCO,outcome,[1],inactive
C=CC(C)(O)CCC=C(C)CCC=C(C)C (stereo not drawn),outcome,[1],inactive
O=c1[nH]nnc2ccccc12,outcome,[1],inactive
NNc1nc(-c2ccc(N)cc2)cs1,outcome,[2],inactive
CCCCCC(CO)CCC (stereo not drawn),outcome,[9],inactive
CCCCC[Si](OCC)(OCC)OCC,outcome,[6],inactive
same,outcome,[7],inactive
same,outcome,[10],inactive
COc1cc(C(C)(C)C)c(O)c(C(C)(C)C)c1,outcome,[10],inactive
CCCOCC(C)O (stereo not drawn),outcome,[6],inactive
same,outcome,[7],inactive
CCC/C=C/C=O,outcome,[4],inactive
same,outcome,[5],inactive
same,outcome,[8],inactive
same,outcome,[6],inactive
same,outcome,[7],inactive
CCCCCCCCCCCCCC(=O)O,outcome,[4],inactive
same,outcome,[5],inactive
same,outcome,[8],inactive
CCN(CC)c1ccc2c(-c3ccccc3C(=O)O)c3ccc(=[N+](CC)CC)cc-3oc2c1,AC50,[4],12.2 µM (active)
same,AC50,[5],12.2 µM (active)
same,AC50,[8],12 µM (active)
Cc1ccc(S)cc1,outcome,[4],inactive
same,outcome,[5],inactive
same,outcome,[8],inactive
CCCC/C=C\CCCCCCCCCC=O,outcome,[9],inactive
CCCCCOC(=O)CCC,outcome,[10],inactive
C=C(C)C(=O)O,outcome,[4],inactive
same,outcome,[5],inactive
same,outcome,[8],inactive
CCCCCCCCCCCCCCCC(=O)O,outcome,[10],inactive
NC(=O)Nc1ccc(Cl)cc1,outcome,[4],inactive
same,outcome,[5],inactive
same,outcome,[8],inactive
CCCCc1ccc(N)cc1,outcome,[4],inactive
same,outcome,[5],inactive
same,AC50,[8],50 µM (active)
c1ccc(CCCc2ccccn2)cc1,outcome,[4],inactive
same,outcome,[5],inactive
same,outcome,[8],inactive
same,outcome,[9],inactive
O=C[C@@H](O)[C@H](O)[C@H](O)CO,outcome,[6],inactive
same,outcome,[9],inactive
COc1ccc(O)cc1,outcome,[6],inactive
C[Si](O[Si](C)(C)C)O[Si](C)(C)C,outcome,[6],inactive
CCCCCCCCCCCCCOS(=O)(=O)O,outcome,[6],inactive
same,outcome,[7],inactive
same,AC50,[10],2.1 µM (active)
CCCCOCCOCCOCCOCCO,outcome,[4],inactive
same,outcome,[8],inactive
CCCCC(CC)COC(=O)/C=C\C(=O)OCC(CC)CCCC (stereo not drawn),AC50,[6],75.5 µM (active)
BrC1CCC(Br)C(Br)CCC(Br)C(Br)CCC1Br (stereo not drawn),outcome,[4],inactive
same,outcome,[5],inactive
same,AC50,[6],19.6 µM (active)
same,outcome,[7],inactive
CC(C)(N)CO,outcome,[4],inactive
same,outcome,[5],inactive
same,outcome,[8],inactive
c1ccc2[nH]ccc2c1,outcome,[6],inactive
same,outcome,[7],inactive
NCCCN1CCOCC1,outcome,[4],inactive
same,outcome,[5],inactive
same,outcome,[6],inactive
same,outcome,[7],inactive
C=CCOc1nc(OCC=C)nc(OCC=C)n1,outcome,[9],inactive
CC(=O)OCCOC(C)=O,outcome,[4],inactive
same,outcome,[5],inactive
same,outcome,[8],inactive
same,outcome,[9],inactive
CC(C)(C)C(=O)c1ccccc1,outcome,[4],inactive
same,outcome,[5],inactive
OC1OC[C@@H](O)[C@H](O)[C@H]1O (stereo partly drawn),outcome,[9],inactive
CCCCCCCCC,outcome,[4],inactive
same,outcome,[5],inactive
same,outcome,[8],inactive
COc1c(Cl)c(Cl)c(Cl)c(Cl)c1Cl,AC50,[9],41.8 µM (active)
CCCCCCCCCC=O,outcome,[4],inactive
same,outcome,[5],inactive
same,outcome,[8],inactive
O=c1cc(-c2ccccc2)oc2cc(O)cc(O)c12,outcome,[6],inactive
same,outcome,[7],inactive
OCCN1CCNCC1,outcome,[4],inactive
same,outcome,[5],inactive
same,outcome,[8],inactive
